This passage reports AC50 and outcome results from PubChem BioAssay (EPA / NIEHS).

Records with an inconclusive call do not appear. The source made the active and inactive calls. How the source made its calls: active means hit-call score of the fitted dose curve at least 0.9, where 1 is the maximum; inconclusive means response in the unintended direction; inactive means score below 0.9.

Bile acid receptor (Homo sapiens), sequence (Q96RI1 whole entry, looked up, the tested form may be a part): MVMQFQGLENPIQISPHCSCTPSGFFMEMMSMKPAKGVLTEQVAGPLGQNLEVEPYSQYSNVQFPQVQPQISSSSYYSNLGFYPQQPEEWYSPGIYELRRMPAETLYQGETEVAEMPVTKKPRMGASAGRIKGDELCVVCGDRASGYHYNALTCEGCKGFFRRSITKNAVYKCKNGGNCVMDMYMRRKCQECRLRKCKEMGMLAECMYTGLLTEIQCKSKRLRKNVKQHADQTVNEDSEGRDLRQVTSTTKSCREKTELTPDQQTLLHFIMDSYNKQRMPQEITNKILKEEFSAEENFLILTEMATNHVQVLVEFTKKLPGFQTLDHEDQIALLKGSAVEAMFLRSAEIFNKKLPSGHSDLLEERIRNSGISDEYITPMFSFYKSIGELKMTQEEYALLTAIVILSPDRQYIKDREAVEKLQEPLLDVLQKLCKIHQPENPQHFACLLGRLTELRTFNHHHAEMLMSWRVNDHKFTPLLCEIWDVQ

The target in this test is Bile acid receptor (Homo sapiens) (UniProt Q96RI1). The experiment in a line: OT_FXR_FXRSRC1_1440: Odyssey Thera (OT) 24-hour HEK293T Protein-Complementation Assay for Farnesoid X receptor/SRC-1 Co-activator (AID 2283384). Here is the method:
OT_FXR_FXRSRC1_1440 is a cell-based assay that uses HEK293T, a human kidney cell line, with measurements taken at 24 hours after chemical dosing in a 384-well plate.OT_FXR_FXRSRC1_1440 is one of one assay component(s) measured or calculated from the OT_FXR_FXRSRC1_1440 assay. It is designed to make measurements of protein fragment complementation, a form of binding reporter, as detected with fluorescence intensity signals by Protein-fragment Complementation technology.Data from the assay component OT_FXR_FXRSRC1_1440 was analyzed into 1 assay endpoint. This assay endpoint, OT_FXR_FXRSRC1_1440, was analyzed in the positive analysis fitting direction relative to DMSO as the negative control and baseline of activity. Using a type of binding reporter, measures of receptor for gain-of-signal activity can be used to understand the binding at the pathway-level as they relate to the gene NR1H4. Furthermore, this assay endpoint can be referred to as a primary readout, because the performed assay has only produced 1 assay endpoint. To generalize the intended target to other relatable targets, this assay endpoint is annotated to the nuclear receptor intended target family, where the subfamily is non-steroidal.
Protein-fragment complementation assay, or PCA, is a method for the identification and quantification of protein-protein interactions. In the PCA, the proteins of interest ("bait" and "prey") are each covalently linked to fragments of a third protein (e.g. DHFR, which acts as a "reporter"). Interaction between the bait and the prey proteins brings the fragments of the reporter protein in close proximity to allow them to form a functional reporter protein whose activity can be measured.
On to `CC(C)(C)c1ccc(-c2ccc(C(C)(C)C)cc2)cc1`, for which the AC50 was 76.6 µM (active).
In the case of `CCN(CCC#N)c1ccc(N=Nc2c(Cl)cc([N+](=O)[O-])cc2Cl)cc1`, the call was inactive.
Still for that read-out and setting: the same measure for `NC(=O)N=NC(N)=O`: “inactive”; for `CCCCOCCOC(=O)COc1nc(Cl)c(Cl)cc1Cl`: “inactive”; for `CCOC(=O)CC`: “inactive”.
The same measure, in the same setting: the result for `c1ccc2c(c1)ccc1cc3c(ccc4ccccc43)cc12` reads “inactive”.
Same read-out and setting: the result for `CC=C1CC2C=CC1C2` (stereo not drawn) reads “inactive”.
Turning to `CC(=O)[C@H]1[C@H](C#N)C[C@H]2[C@@H]3CC=C4C[C@@H](O)CC[C@]4(C)[C@H]3CC[C@@]21C`, the outcome was inactive.
Still for that read-out and setting: the same measure for `NC(=O)c1ccccc1O`: “inactive”.
As to `CC(C)(C)c1ccc(OC(=O)c2ccccc2O)cc1`, the AC50 was 75.9 µM (active).
Regarding `CCCCCc1ccc(Cl)cc1`, the call was inactive.
On the same count and under the same terms, the same measure for `O=C(C(Cl)Cl)N1CCOC12CCCCC2`: “inactive”; for `CC/C=C\C/C=C\C/C=C\CCCCCCCC(=O)O`: “inactive”.

As a reminder, the AC50 is the concentration at which the activity in the assay is half-maximal.
